# Experimental data taken from PubChem BioAssay (NCATS).
# Results filed as inconclusive are left out. Where a call stands in place of a potency, no number is given. Active and inactive are the calls of the source. Unless noted, calls follow the shape of the dose curve; as a rule, active = well fitted curve in the direction sought with a large enough effect; inconclusive = small, poorly fitted or top-dose-only effect, or another doubt; inactive = no such curve, though single readings can be large; an effect the other way counts as inactive or inconclusive.
# Experiments:
# [1] = KB-3-1 P-gp reporter qHTS against the NCATS DSHEA and TCM libraries (AID 1919975)
# Outline: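 72 h exposure of KB-3-1 cells (DMEM, 10% FBS) to DSHEA/TCM samples, concentration-response; cell viability measured as CellTiter-Glo luminescence after 30 min at room temperature.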
# [2] = biological target: Cytochrome P450 1A2 (Homo sapiens) (UniProt P05177); test: qHTS for inhibitors of CYPIA2 against the NCATS DSHEA and TCM libraries (AID 1919976);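 also: light from luciferin formed by CYP1A2 from a pro-luciferin substrate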
# Chain of Cytochrome P450 1A2 (Homo sapiens) (P05177 whole entry, looked up): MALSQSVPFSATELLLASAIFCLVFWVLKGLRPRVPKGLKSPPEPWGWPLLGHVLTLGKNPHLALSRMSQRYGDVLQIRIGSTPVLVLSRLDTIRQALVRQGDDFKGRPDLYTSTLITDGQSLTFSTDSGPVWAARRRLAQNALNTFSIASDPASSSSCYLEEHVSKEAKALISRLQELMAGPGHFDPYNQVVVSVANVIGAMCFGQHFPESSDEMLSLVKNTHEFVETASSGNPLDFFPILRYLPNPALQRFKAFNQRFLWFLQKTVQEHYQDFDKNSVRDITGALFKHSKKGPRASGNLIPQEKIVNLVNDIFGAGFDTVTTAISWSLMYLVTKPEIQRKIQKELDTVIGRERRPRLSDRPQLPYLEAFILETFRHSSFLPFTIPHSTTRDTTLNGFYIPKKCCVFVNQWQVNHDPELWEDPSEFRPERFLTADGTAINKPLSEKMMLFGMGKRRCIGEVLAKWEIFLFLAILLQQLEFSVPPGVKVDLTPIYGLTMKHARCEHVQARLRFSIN
# Outline: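 CYP1A2 + luciferin substrate, 100 mM KPO4-type buffer; cmpd 15 min RT; 1x NADPH regen, 30-45 min RT dark; detection reagent 30 min RT; luminescence. Minus-enzyme wells as background; furafylline intraplate control.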
# [3] = qHTS Counterscreen for compound interference against the NCATS DSHEA and TCM libraries (AID 1919978); conditions: firefly luciferase detection reagent interference, luminescence
# Outline: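 Read-out is luminescence after 30 min at RT with luciferin detection reagent. Before that, compounds (19.5 nM to 39.8 uM final) sat 15 min at RT with 1 uM D-luciferin or 100 mM potassium phosphate buffer. PTC124 served as intraplate control.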
# [4] = Dual reporter qHTS for agonist of Pregnane X Receptor (hPXR) against the NCATS DSHEA and TCM libraries: Fluorescence readout (AID 1920058)
# Outline: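 HepG2 hPXR-Luc, 2000 cells/well, 5 h attach; cpds ~24 h, 37 °C/5% CO2; CellTiter-Fluor 1 h; fluor. Ex/Em 405/540 nm = viability.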
# [5] = biological target: Nuclear receptor subfamily 1 group I member 2 (Homo sapiens) (UniProt O75469); test: Dual reporter qHTS for agonist of Pregnane X Receptor (hPXR) against the NCATS DSHEA and TCM libraries: Luminescence readout (AID 1920059)
# Chain of Nuclear receptor subfamily 1 group I member 2 (Homo sapiens) (O75469 whole entry, looked up): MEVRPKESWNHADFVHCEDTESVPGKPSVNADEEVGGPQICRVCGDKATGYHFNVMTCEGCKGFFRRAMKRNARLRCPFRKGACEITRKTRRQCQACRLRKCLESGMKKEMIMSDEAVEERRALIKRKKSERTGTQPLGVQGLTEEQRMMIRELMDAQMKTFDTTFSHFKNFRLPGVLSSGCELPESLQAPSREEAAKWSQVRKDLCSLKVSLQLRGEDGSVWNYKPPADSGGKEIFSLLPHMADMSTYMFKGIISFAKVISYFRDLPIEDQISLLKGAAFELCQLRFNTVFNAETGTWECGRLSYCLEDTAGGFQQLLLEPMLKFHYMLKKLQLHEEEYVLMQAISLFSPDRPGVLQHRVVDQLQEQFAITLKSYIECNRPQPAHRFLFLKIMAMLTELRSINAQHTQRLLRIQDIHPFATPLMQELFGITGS
# Outline: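 hPXR-LucHepG2 cells in phenol red-free DMEM with 5% charcoal-stripped FBS, 2000 cells/well, attached 5 h, then exposed 24 h at 37C to compounds; rifampicin as positive agonist control (2.8 nM–92 uM). Luciferase luminescence read.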
# [6] = biological target: Nuclear receptor subfamily 1 group I member 2 (Homo sapiens) (UniProt O75469); test: Dual reporter qHTS for antagonist of Pregnane X Receptor (hPXR) against the NCATS DSHEA and TCM libraries: Luminescence Readout (AID 1920060);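 also: HepG2 cells carrying hPXR luciferase reporter stimulated with rifampicin at 2 µM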
# Outline: (§1)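 HepG2 hPXR-Luc, 2000 cells/well, charcoal-stripped FBS medium; 5 h attach; RIF 2 uM final; 24 h 37C/5% CO2; CellTiter-Fluor 1 h, fluor 405/540; ONE-Glo 30 min RT, lum.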
# [7] = Dual reporter qHTS for antagonist of Pregnane X Receptor (hPXR) against the NCATS DSHEA and TCM libraries: Fluorescence Readout (AID 1920061)
# Outline: as §1
# [8] = qHTS profiling for inhibitors of Plasmodium falciparum proliferation (AID 504749); also: potency is read from the fitted curve at half-maximal effect; as to all read-outs here: nearly all actives have a fitted effect of over 60% in size; conditions: P. falciparum in erythrocytes, SYBR Green DNA, 72 h; for activity, negative = inhibition: at 28.7 µM (top of the series)
# Outline: (§2)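 Parasite proliferation within erythrocytes, 72 h exposure. Endpoint: SYBR Green I fluorescence after overnight lysis at room temperature. Controls: 0.29 uM artemisinin, DMSO.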
# [9] = tested on: 3D7; test: as above; conditions: P. falciparum in erythrocytes, SYBR Green DNA, 72 h; series mostly up to 28.7 µM
# Outline: as §2
# [10] = tested on: 7G8; test: as above; conditions: P. falciparum in erythrocytes, SYBR Green DNA, 72 h; series mostly up to 28.7 µM
# Outline: as §2
# [11] = tested on: AA1029; test: as above; conditions: P. falciparum in erythrocytes, SYBR Green DNA, 72 h; series mostly up to 28.7 µM
# Outline: as §2
# [12] = tested on: AS120; test: as above; conditions: P. falciparum in erythrocytes, SYBR Green DNA, 72 h; series mostly up to 28.7 µM
# Outline: as §2
# [13] = tested on: ATS189; test: as above; conditions: P. falciparum in erythrocytes, SYBR Green DNA, 72 h; series mostly up to 28.7 µM
# Outline: as §2
# [14] = tested on: ATS95; test: as above; conditions: P. falciparum in erythrocytes, SYBR Green DNA, 72 h; series mostly up to 28.7 µM
# Outline: as §2
# [15] = tested on: C2A; test: as above; conditions: P. falciparum in erythrocytes, SYBR Green DNA, 72 h; series mostly up to 28.7 µM
# Outline: as §2
# [16] = tested on: CP185; test: as above; conditions: P. falciparum in erythrocytes, SYBR Green DNA, 72 h; series mostly up to 28.7 µM
# Outline: as §2
# [17] = tested on: CP191; test: as above; conditions: P. falciparum in erythrocytes, SYBR Green DNA, 72 h; series mostly up to 28.7 µM
# Outline: as §2
# [18] = tested on: CP192; test: as above; conditions: P. falciparum in erythrocytes, SYBR Green DNA, 72 h; series mostly up to 28.7 µM
# Outline: as §2
# [19] = tested on: CP194; test: as above; conditions: P. falciparum in erythrocytes, SYBR Green DNA, 72 h; series mostly up to 28.7 µM
# Outline: as §2
# [20] = qHTS drug screen for cell cycle checkpoint inhibitors in PARPi-resistant BRCA-mutant ovarian cancer cell lines. (AID 1963452; calls by dose curve); conditions: PEO1/OlaR viability, CellTiter-Glo luminescence, 96 h, stronger effect = lower value
# Outline: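 PEO1, PEO4 and PEO1/OlaR ovarian cancer cells, 600 per well, exposed 96 h at 37C to a dilution series. Viability read by CellTiter-Glo luminescence, normalized to DMSO and empty wells; activity summarized as Z-AUC.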
# [21] = measured here: PEO1 parental Z-AUC
structure (smiles),measurement,setting,value
O=C(O)/C=C/c1ccccc1,outcome,[1],inactive
same,Potency,[2],inactive
same,max response,[3],-1.31% (inactive)
same,outcome,[4],inactive
same,Potency,[5],inactive
same,outcome,[6],inactive
same,outcome,[7],inactive
same,"activity, negative = inhibition",[8]; parasite line A,-6.43% (inactive)
same,"activity, negative = inhibition",[8]; parasite line B,4.85% (inactive)
same,Potency,[9],inactive
same,Potency,[10],inactive
same,Potency,[11],inactive
same,Potency,[12],inactive
same,Potency,[13],inactive
same,Potency,[14],inactive
same,Potency,[15],inactive
same,Potency,[16],inactive
same,Potency,[17],inactive
same,Potency,[18],inactive
same,Potency,[19],inactive
CC/C=C\C/C=C\C/C=C\C/C=C\C/C=C\CCCC(=O)O,outcome,[1],inactive
same,Potency,[2],inactive
same,max response,[3],0.593% (inactive)
same,outcome,[4],inactive
same,Potency,[5],inactive
same,outcome,[6],inactive
same,outcome,[7],inactive
same,"activity, negative = inhibition",[8]; parasite line A,-4.56% (inactive)
same,"activity, negative = inhibition",[8]; parasite line B,-6.54% (inactive)
same,Potency,[9],inactive
same,Potency,[11],inactive
same,Potency,[12],inactive
same,Potency,[13],inactive
same,Potency,[14],inactive
same,Potency,[15],inactive
same,Potency,[16],inactive
same,Potency,[17],inactive
same,Potency,[18],inactive
same,Potency,[19],inactive
C=C1CC[C@H](O)CC1=C/C=C1\CCC[C@]2(C)[C@@H]([C@H](C)/C=C/[C@H](C)C(C)C)CC[C@@H]12,outcome,[1],inactive
same,Potency,[2],inactive
same,max response,[3],-0.883% (inactive)
same,outcome,[4],inactive
same,outcome,[6],inactive
same,outcome,[7],inactive
Cn1cc(NC(=O)c2cc(NC(=O)c3cc(NC=O)cn3C)cn2C)cc1C(=O)NCCC(=N)N,Potency,[8]; parasite line A,8.91 µM (active)
same,Potency,[8]; parasite line B,11.2 µM (active)
same,Potency,[9],10 µM (active)
same,Potency,[10],0.316 µM (active)
same,Potency,[11],7.08 µM (active)
same,Potency,[12],7.08 µM (active)
same,Potency,[13],11.2 µM (active)
same,Potency,[14],6.31 µM (active)
same,Potency,[15],7.94 µM (active)
same,Potency,[16],11.2 µM (active)
same,Potency,[17],10 µM (active)
CC(=O)NCCCS(=O)(=O)O,Z-AUC,[20],1.02 (inactive)
same,Z-AUC,[20]; [21],1.45
same,Z-AUC,[20]; measured here: PEO4 Z-AUC,1.03
same,"activity, negative = inhibition",[8]; parasite line A,2.58% (inactive)
same,"activity, negative = inhibition",[8]; parasite line B,11.9% (inactive)
same,Potency,[9],inactive
same,Potency,[10],inactive
same,Potency,[11],inactive
same,Potency,[12],inactive
same,Potency,[13],inactive
same,Potency,[14],inactive
same,Potency,[15],inactive
same,Potency,[16],inactive
same,Potency,[17],inactive
same,Potency,[18],inactive
same,Potency,[19],inactive
CC[C@H](CC[C@@H](C)[C@H]1CC[C@H]2[C@@H]3CC=C4C[C@@H](O)CC[C@]4(C)[C@H]3CC[C@]12C)C(C)C,outcome,[1],inactive
same,max response,[3],-1.45% (inactive)
same,outcome,[4],inactive
same,Potency,[5],inactive
same,outcome,[6],inactive
same,outcome,[7],inactive
same,Z-AUC,[20],0.987 (inactive)
same,Z-AUC,[20]; [21],0.643
same,Z-AUC,[20]; measured here: PEO4 Z-AUC,0.776
CN[C@@H]1[C@@H](O)[C@@H](O[C@@H]2[C@@H](O)[C@H](O[C@H]3O[C@H](CN)[C@@H](O)[C@H](O)[C@H]3O)[C@@H](N)C[C@H]2NC(=O)C(O)CN)OC[C@]1(C)O (stereo partly drawn),Z-AUC,[20],-1.59 (inactive)
same,Z-AUC,[20]; [21],-0.482
same,Z-AUC,[20]; measured here: PEO4 Z-AUC,-1.12
CN(C)CCOc1ccc(/C(=C(/CCCl)c2ccccc2)c2ccccc2)cc1,Z-AUC,[20],0.623 (inactive)
same,Z-AUC,[20]; [21],0.97
same,Z-AUC,[20]; measured here: PEO4 Z-AUC,0.656
same,"activity, negative = inhibition",[8]; parasite line A,-4.58% (inactive)
same,"activity, negative = inhibition",[8]; parasite line B,-0.289% (inactive)
same,Potency,[9],inactive
same,Potency,[11],inactive
same,Potency,[12],inactive
same,Potency,[13],inactive
same,Potency,[15],inactive
same,Potency,[16],inactive
same,Potency,[17],inactive
same,Potency,[18],inactive
same,Potency,[19],inactive
